Shown are actives, neighbours in structure and some others; about 1.2% of the full set was active somewhere.
RAD52 inh = blocks human RAD52 DNA annealing; P43351; recombinant RAD52 DNA annealing, FRET fluorescence; inhibition, % at 18.7 µM; 360,000 tested, 0.46% active; AID 651710;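 active = every replicate showing at least 50% inhibition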
Target sequence (P43351 whole entry, looked up): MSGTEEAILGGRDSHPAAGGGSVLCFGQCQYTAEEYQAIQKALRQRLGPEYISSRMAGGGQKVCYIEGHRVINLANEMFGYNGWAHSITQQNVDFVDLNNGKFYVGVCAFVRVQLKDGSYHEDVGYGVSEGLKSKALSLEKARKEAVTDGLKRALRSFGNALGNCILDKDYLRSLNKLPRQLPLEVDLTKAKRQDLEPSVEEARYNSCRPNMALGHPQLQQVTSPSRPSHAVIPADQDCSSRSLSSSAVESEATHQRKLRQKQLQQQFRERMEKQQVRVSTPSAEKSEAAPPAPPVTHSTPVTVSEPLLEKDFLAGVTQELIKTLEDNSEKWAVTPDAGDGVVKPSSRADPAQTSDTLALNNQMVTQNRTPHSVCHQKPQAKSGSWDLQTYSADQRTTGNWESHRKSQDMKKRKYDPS
NSD2 inh = blocks human histone methyltransferase NSD2 | inhibition, % at 12.5 µM | 310,000 tested, 0.54% active | NSD2 peptide methylation, AlphaScreen, 120 min; in the data active = inhibition above about 50%
CASP6 VEID inh = inhibitors of human caspase-6; 350,000 tested, 0.53% active; purified caspase-6, Z-VEID-R110 cleavage fluorescence; P55212; inhibition, % at 12.5 µM;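 active = mean inhibition across replicates at least about 35%, with every replicate also reaching that limit, limit read from the data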
N-glyco inh = blocks N-linked glycosylation in D54 reporter cells. D54 ERlucT glycosylation luciferase reporter, 24 h; percent of 100 nM tunicamycin response. reporter increase, % at 12.5 µM. 360,000 tested, 0.23% active. AID 588692;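 active = mean luciferase reporter signal, scaled so untreated is 0 and the glycosylation-blocking control 100, at or above a set limit in every replicate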;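 note: luciferase carries N-glycosylation sites so blocking glycosylation raises the light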
RAD54 inh = inhibitors of human RAD54 branch migration. Q92698. RAD54 Holliday junction branch migration, FAM/BHQ fluorescence. inhibition, % at 10.4 µM. 360,000 tested, 0.14% active. AID 602329;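 active = mean normalized replicate activity at least 40 and at least half of replicates scoring 40 or more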;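 note: inhibitors cause a drop in the FAM fluorescence signal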
Alpha artifact = counter-screen for NSD2 inhibitors: AlphaScreen artifacts; shares compounds with NSD2 inh; AlphaScreen artifact counterscreen, preloaded methylated H4 peptide; AC35, µM (doses to about 10 µM); 1,500 tested, 9.4% active; call rule not given here
Hits are given with their value; n = inactive; x = no result given.

SMILES	RAD52 inh	NSD2 inh	CASP6 VEID inh	N-glyco inh	RAD54 inh	Alpha artifact
COCC(C)OC(=O)/C(C#N)=C\c1coc2ccc(C)cc2c1=O (stereo not given)	n	50.4	n	n	x	n
CCCC(=O)Nc1ccc2c(c1)C(=O)N(C)C[C@@H](OC)[C@@H](C)CN(Cc1nccs1)[C@H](C)CO2	n	x	x	x	n	x
O=C(CSc1n[nH]c(-c2ccncc2)n1)Nc1ccc(Cl)c(Cl)c1	n	63	n	n	n	n
Cc1ccc(NC(=O)CSc2sc3c(O)cc(=O)[nH]c3c2C#N)c(F)c1	n	x	n	n	n	x
C[C@@H]1CN([C@H](C)CO)C(=O)c2cccc(NS(=O)(=O)c3cccs3)c2O[C@H]1CN(C)C(=O)Nc1ccc(C(F)(F)F)cc1	n	x	n	x	n	x
COc1ccc(CNC(=O)C[C@@H]2CC[C@H](NS(=O)(=O)c3cccc(OC)c3)[C@H](CO)O2)cc1	n	x	n	x	n	x
Cn1c(=O)n(C)c2cc(NC(=O)c3ccccc3)ccc21	n	n	n	n	n	x
CNCc1ccc(OCc2ccccc2)c(OC)c1	x	53	x	n	n	n
O=S(=O)(Nc1cc(Sc2cccc3cccnc23)c(O)c2ccccc12)c1ccccc1	n	56.4	n	x	x	n
CN1CCN(c2ccc(NC(=O)COc3cccc4ccccc34)cc2)CC1	n	n	n	n	n	x
COc1ccc(-n2c3nc4ccccc4nc3c3c(=N)oc(C)nc32)cc1	x	115	x	n	n	n
O=C(O)COc1ccc2c(c1)O/C(=C\c1ccco1)C2=O	n	66	52	n	n	n
CCc1ccc(S(=O)(=O)Nc2cc(SCC(=O)O)c(O)c3ccccc23)cc1	n	112.5	67.1	n	x	n
CC=Cc1ccc2n(c1=O)C[C@@H]1[C@@H](CO)[C@H](C(=O)NCc3ccc4c(c3)OCO4)[C@H]2N1C(=O)COC (mixture of isomers)	n	x	n	x	n	x
O=C(C[C@H]1CC[C@@H]2[C@H](COC[C@@H](O)CN2C(=O)Nc2ccc(F)cc2)O1)NCc1ccncn1	n	x	n	x	n	x
O=C1CC(N2CCN(c3ccccc3)CC2)C(=O)N1c1cccc(Cl)c1 (stereo not given)	n	n	n	n	n	x
O=C(CCc1nnc(CCCCc2ccccc2)o1)NC1CCCC1	n	82.9	n	n	n	n
Cc1[nH]c(=O)[nH]c1C(=O)CCCCC(=O)O	n	130	n	n	n	n
O=c1/c(=C/c2ccco2)sc2n1CN(c1ccccc1)CN=2	x	n	x	n	n	x
COc1ccc2c3c(n(C)c2c1)[C@@H](CO)N(C(=O)C1CCCC1)CC31CCN(C(=O)CN(C)C)CC1	n	x	n	x	x	x
CS(=O)(=O)N(CC(=O)N1CCCCCC1)c1ccccc1	x	n	x	n	n	x
Nc1c(C(=O)NCc2ccc(F)cc2)c2nc3ccccc3nc2n1CCCN1CCOCC1	x	81.7	x	n	n	n
Cc1nc2ccc(S(=O)(=O)N3CCCCC3)cc2s1	n	50.7	n	n	n	n
Cc1cccc(NCCNc2cccc(C)c2)c1	x	56	x	n	n	n
O=C1C(=O)N(CCS(=O)(=O)c2ccccc2)c2ccc(F)cc21	n	100	n	n	x	n
SMILES	RAD52 inh	NSD2 inh	CASP6 VEID inh	N-glyco inh	RAD54 inh	Alpha artifact
CCCCN(CC)CCNC(=O)c1ccc2c(Cl)c3c(nc2c1)CCC3	n	75	n	n	n	n
Cc1cc(=O)n2[nH]c(-c3ccco3)nc2n1	x	68	x	n	n	n
O=C(CN1CCOCC1)NCC[C@H]1CC[C@@H](NC(=O)c2ccccc2F)[C@@H](CO)O1	n	x	n	x	n	x
CC(C)NC(=O)N(C)C[C@H]1OCCCC[C@@H](C)Oc2ccc(NS(=O)(=O)c3cn(C)cn3)cc2C(=O)N([C@@H](C)CO)C[C@H]1C	n	x	n	x	n	x
N#Cc1c(Cl)nc2c(c1C#N)CCCC2	n	61.0	n	n	x	n
CN(C)CCN(C(=O)c1ccc(S(=O)(=O)N(C)C)cc1)c1nc2cc3c(cc2s1)OCCO3	n	n	n	n	n	x
O=C(C1CCCCC1)N1CC(=O)N2[C@H](CO)[C@H](c3ccc(-c4cccnc4)cc3)[C@H]2C1	n	x	n	x	x	x
CN1C(=O)C(=O)/C(=C(/O)c2ccccc2)C1c1ccccc1 (stereo not given)	n	59	n	n	n	n
C=CCC1C=C(Cc2ccccc2)CC(CC=C)N1 (stereo not given)	n	54	n	n	x	n
CCn1c(SCC(=O)N2CCCCC2)nc2c1c(=O)n(C)c(=O)n2C	n	69	n	n	n	n
O=C(C[C@H]1CC[C@H]2[C@@H](COC[C@@H](O)CN2S(=O)(=O)c2ccccc2)O1)NCc1ccc(-c2ccccc2)cc1	n	x	n	x	n	x
Cc1ccc2cccc(NC3OC(=O)c4ccccc43)c2n1 (stereo not given)	x	87	x	n	x	n
O=C(CC(=O)Nc1ccc(Cl)cc1)N/N=C\c1cccc(F)c1	n	112.6	n	n	n	n
CC(Oc1ccc2c(-c3ccccc3)cc(=O)oc2c1)C(=O)NC(Cc1c[nH]c2ccc(O)cc12)C(=O)O (stereo not given)	n	x	n	n	n	x
O=S(=O)(Nc1nc(-c2ccco2)c(-c2ccco2)s1)c1ccc(F)cc1F	n	100.1	62.5	n	n	n
COc1ccc(S(=O)(=O)N(C)C[C@H]2OCCCC[C@@H](C)Oc3ccc(NC(=O)c4ccccc4)cc3C(=O)N([C@@H](C)CO)C[C@@H]2C)cc1	n	x	n	x	n	x
COc1ccc(/C=N/NC(=O)c2cc(O)c(O)c(O)c2)cc1Cn1cc([N+](=O)[O-])cn1	n	73	62	n	x	8.6µM
O=C(/C=C/c1ccco1)Nc1ccccc1C(=O)O	n	73.3	x	n	n	n
Cc1c(Br)c(=O)oc2c(Br)c(O)c(O)cc12	n	110.6	46.8	n	x	n
CO[C@H]1CC[C@H]2CCOc3ccc(C#N)cc3C(=O)N(C)C[C@@H](OC)[C@H](C)C(=O)N(C)C[C@H]1O2	n	x	n	x	n	x
Cc1ccc2occ(/C=N/NC(=O)[C@@H](N)Cc3ccccc3)c(=O)c2c1	n	n	n	n	n	x
COC1=CC(=O)c2nc(Cl)ccc2C1=O	n	127	100	n	x	n
C[C@@H]1CN([C@H](C)CO)C(=O)c2cc(NS(=O)(=O)c3ccc(F)cc3)ccc2O[C@H]1CN(C)S(=O)(=O)c1cn(C)cn1	n	x	n	x	x	x
C[C@@H]1CN([C@H](C)CO)C(=O)c2cc(/C=C/c3ccccc3)cnc2O[C@H]1CN(C)Cc1ccncc1	n	x	n	x	n	x
O=C(O)c1cc(-c2ccc(/C=C3\NC(=O)N(c4ccccc4)C3=O)o2)ccc1Cl	n	x	n	n	n	x
SMILES	RAD52 inh	NSD2 inh	CASP6 VEID inh	N-glyco inh	RAD54 inh	Alpha artifact
CCOC(=O)c1c(NC(=O)COC)sc2c1CCCC2	x	57	x	n	n	n
O=C(Nc1ccc2oc(-c3cccnc3)nc2c1)c1cccnc1	x	n	x	n	n	x
O=C(C[C@@H]1CC[C@@H]2[C@H](COC[C@H](O)CN2CC2CCCC2)O1)NCC1CC1	n	x	n	x	x	x
NC(=O)NCC#Cc1ccc2c(c1)[C@]1(C(=O)N2)[C@H](c2ccccc2OCCO)N2[C@H](c3ccccc3)[C@H](c3ccccc3)OC(=O)[C@H]2[C@@H]1C(=O)N1CCCCCCC1	n	x	n	x	x	x
Cc1ccc(NC(=O)CN2C(=O)NC(Cc3c[nH]c4ccccc34)C2=O)c(Br)c1 (stereo not given)	x	n	x	x	x	x
C[C@H](CO)N1C[C@H](C)[C@H](CN(C)C)Oc2ncc(-c3cccc(C(F)(F)F)c3)cc2C1=O	n	x	n	x	n	x
